Source: PubChem BioAssay (NCATS)
Records with an inconclusive call do not appear. Unmarked numbers belong to inactive results. Calls come from the whole dose curve; as a rule, active = well fitted activation curve with a large enough effect; inconclusive = small, poorly fitted or top-dose-only effect; inactive = no such curve, though single readings can be large or run the other way.

target: Cellular tumor antigen p53 (Homo sapiens) (UniProt P04637); assay: Primary qHTS for small molecule compounds that upregulate eGFP-tagged delta133p53alpha (in N-terminal) cells. (AID 2060322); details: NCI-H358 eGFP-delta133p53alpha fluorescence, 24 h; activation: active compounds read high;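 note: cells pre-induced with doxycycline then dosed without doxycycline; series mostly up to about 56 µM; 0% = DMSO vehicle and 100% = reference activator; nearly all actives have a fitted effect of over 75% in size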
Procedure, shortened: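 NCI-H358 cells pre-induced 24 h with 10 ng/ml doxycycline for eGFP-delta133p53alpha, plated dox-free and exposed 24 h at 37C to titrated compounds. Fixed, Hoechst-stained; gated GFP peak intensity by laser scanning cytometry, normalized to DMSO (0%) and 57.5 uM 5-azacytidine (100%).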

Cellular tumor antigen p53 (Homo sapiens), sequence (P04637 whole entry, looked up): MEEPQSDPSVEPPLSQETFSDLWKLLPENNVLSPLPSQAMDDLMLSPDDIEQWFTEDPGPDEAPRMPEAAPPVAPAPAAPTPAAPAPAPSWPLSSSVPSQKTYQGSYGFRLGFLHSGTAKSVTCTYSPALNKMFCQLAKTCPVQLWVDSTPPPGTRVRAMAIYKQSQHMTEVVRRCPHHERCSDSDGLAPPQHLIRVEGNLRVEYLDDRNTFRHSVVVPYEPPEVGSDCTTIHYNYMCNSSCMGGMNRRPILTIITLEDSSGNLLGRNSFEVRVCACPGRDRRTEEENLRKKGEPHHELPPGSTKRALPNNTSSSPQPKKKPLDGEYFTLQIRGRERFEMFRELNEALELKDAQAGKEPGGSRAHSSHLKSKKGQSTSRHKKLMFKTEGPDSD

| SMILES | activation [%] |
| --- | --- |
| CC(=O)OCC1=CCC2C(C)(C)CCCC2(C)C12CCC(C)(CC(=O)O)O2 (stereo not drawn) | 25.9 |
| O=c1cc(N2CCN(c3cccc(C(F)(F)F)c3)CC2)[nH]c(=O)n1C1CCCCC1 | 25 |
| CC(C)C1=CC2=CCC3[C@](C)(CCC[C@@]3(C)C(=O)O)C2CC1=O (stereo partly drawn) | 8.93 |
| C/C=C(\C)C(=O)OC[C@H]1O[C@H](O[C@H]2O[C@H](CO)[C@@H](OC(=O)/C(C)=C/C)[C@H](O)[C@H]2O[C@@H]2O[C@H](CO)[C@@H](O)[C@H](O)[C@H]2O)[C@H](O[C@@H]2O[C@H](CO)[C@@H](O)[C@H](O)[C@H]2O)[C@@H](O)[C@@H]1O | -4.46 |
| CC(=O)OC(C)(C)/C=C/C(=O)[C@](C)(O)[C@H]1C(O)C[C@@]2(C)[C@@H]3CC=C4[C@@H](C=C(O[C@@H]5O[C@H](CO)[C@@H](O)[C@H](O)[C@H]5O)C(=O)C4(C)C)[C@]3(C)C(=O)C[C@]12C (stereo partly drawn) | 22.3 |
| CC1(C(=O)O)CCCC2(C)C3CC4C5CC3(CCC12)CC45C (stereo not drawn) | 17.9 |
| CC1(C)CC[C@]2(C(=O)O[C@@H]3O[C@H](CO)[C@@H](O)[C@H](O)[C@H]3O)CC[C@]3(C)C(=CCC4[C@@]5(C)CC[C@H](O[C@@H]6O[C@H](C(=O)O)[C@@H](O)[C@H](O)[C@H]6OC6OC(CO)C(O)C(O)C6O)C(C)(C)C5CC[C@]43C)[C@@H]2C1 (stereo partly drawn) | -5.36 |
| CC1(C)OC(=O)C(OCC2CC2)=C1c1ccc(S(C)(=O)=O)cc1 | -2.33 |
